Each structure is given as a SMILES string. Records with an inconclusive call do not appear. Active and inactive are the calls of the source. How the source made its calls: active means hit-call score of the fitted dose curve at least 0.9, where 1 is the maximum; inconclusive means response in the unintended direction; inactive means score below 0.9.

One may read the AC50 as the midpoint of the concentration-response curve, whichever way the signal moves.

For assay [1], the target named is rat Monoamine Oxidase, MAO-B, Peripheral (MAOBP), Maob (gene 25750) (UniProt P19643). Kind of assay: NVS_ENZ_rMAOBP: NovaScreen (NVS) Enzymatic Assay for rat Monoamine Oxidase, MAO-B, Peripheral (MAOBP) (AID 2283242).
Sequence of rat Monoamine Oxidase, MAO-B, Peripheral (MAOBP), Maob (gene 25750) (P19643 whole entry, looked up): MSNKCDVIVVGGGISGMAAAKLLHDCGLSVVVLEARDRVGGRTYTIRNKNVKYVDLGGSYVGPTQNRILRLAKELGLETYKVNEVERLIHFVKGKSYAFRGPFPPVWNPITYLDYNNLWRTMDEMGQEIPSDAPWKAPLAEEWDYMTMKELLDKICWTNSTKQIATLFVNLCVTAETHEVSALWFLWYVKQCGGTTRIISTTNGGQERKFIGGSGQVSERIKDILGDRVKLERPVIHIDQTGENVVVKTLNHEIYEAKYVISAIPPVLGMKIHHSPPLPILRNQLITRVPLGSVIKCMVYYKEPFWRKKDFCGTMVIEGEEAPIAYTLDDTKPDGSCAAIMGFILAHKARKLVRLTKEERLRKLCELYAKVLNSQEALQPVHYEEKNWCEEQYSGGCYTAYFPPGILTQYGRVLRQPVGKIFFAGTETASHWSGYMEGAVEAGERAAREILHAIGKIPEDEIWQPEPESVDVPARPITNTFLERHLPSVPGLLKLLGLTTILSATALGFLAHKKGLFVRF
Assay [2] deals with bovine Angiotensin II Receptor Type 2 (AT2), gene 407157. Kind of assay: NVS_GPCR_bAT2: NovaScreen (NVS) G Protein-Coupled Receptor Assay for bovine Angiotensin II Receptor Type 2 (AT2) (AID 2283240). The gist of the method:
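Radioligand displacement on bovine cerebellar membranes, 1 hour incubation, filter-based scintillation counting; loss of signal vs DMSO. Duplicate single-point screen at 25 uM, then concentration-response to 50 uM maximum.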

For assay [3], the system named is rat Monoamine Oxidase, MAO-A, Central (MAOAC), gene 29253. The assay can be described thus: NVS_ENZ_rMAOAC: NovaScreen (NVS) Enzymatic Assay for rat Monoamine Oxidase, MAO-A, Central (MAOAC) (AID 2283243).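 Further: potency refers to inhibition seen as signal drop below DMSO baseline.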 The essentials: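 Inhibition of rat brain-derived MAO-A was read by scintillation counting after 1.5 h exposure. Compounds screened first at 25 uM in duplicate, then in dose series if active.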

The nature of assay [4]: NVS_GPCR_bNPY_NonSelective: NovaScreen (NVS) G Protein-Coupled Receptor Assay for bovine Neuropeptide Y (NPY) Receptor, Non-selective Binding (AID 2283245). The gist of the method:
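Bovine hippocampal membranes incubated 1 hour with radioligand and test chemical. Bound ligand measured by filter-based scintillation counting. Single-concentration screen at 25 uM in duplicate, then concentration-response up to 50 uM.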

In assay [5] the target is human Serotonin, 5-Hydroxytryptamine Receptor 2A (5HT2A), HTR2A (gene 3356) (UniProt P28223). The assay can be described thus: NVS_GPCR_h5HT2A: NovaScreen (NVS) G Protein-Coupled Receptor Assay for human Serotonin, 5-Hydroxytryptamine Receptor 2A (5HT2A) (AID 2283249). The gist of the method:
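Human cortex membranes, cell-free radioligand binding; filter-based scintillation read 1.5 h after dosing. Duplicate screen at 25 uM first; displacement of specific binding (loss of signal) versus DMSO.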

Assay [6] addresses human Serotonin, 5-Hydroxytryptamine Receptor 5A (5HT5A), HTR5A (gene 3361) (UniProt P47898). The assay can be described thus: NVS_GPCR_h5HT5A: NovaScreen (NVS) G Protein-Coupled Receptor Assay for human Serotonin, 5-Hydroxytryptamine Receptor 5A (5HT5A) (AID 2283251). The essentials: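 Cell-free radioligand displacement binding on HEK293-derived membrane protein, 1 h incubation, filter-based scintillation counting. Primary screen in duplicate at 25 uM, actives followed in concentration series; loss of signal fitted versus DMSO.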

For assay [7], the target named is guinea pig Opioid, Kappa 1 Receptor (OpiateK), OPRK1 (gene 100135587) (UniProt P41144). Kind of assay: NVS_GPCR_gOpiateK: NovaScreen (NVS) G Protein-Coupled Receptor Assay for guinea pig Opioid, Kappa 1 Receptor (OpiateK) (AID 2283252).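 Further: active means reduced radioligand binding relative to DMSO.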 The essentials: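 Signal is scintillation counts of filter-trapped radioligand bound to guinea pig cerebellar membrane receptor, measured 2 hours post-dosing. Activity is loss of binding versus DMSO, first at 25 uM in duplicate, then as concentration series for actives.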
Sequence of guinea pig Opioid, Kappa 1 Receptor (OpiateK), OPRK1 (gene 100135587) (P41144 whole entry, looked up): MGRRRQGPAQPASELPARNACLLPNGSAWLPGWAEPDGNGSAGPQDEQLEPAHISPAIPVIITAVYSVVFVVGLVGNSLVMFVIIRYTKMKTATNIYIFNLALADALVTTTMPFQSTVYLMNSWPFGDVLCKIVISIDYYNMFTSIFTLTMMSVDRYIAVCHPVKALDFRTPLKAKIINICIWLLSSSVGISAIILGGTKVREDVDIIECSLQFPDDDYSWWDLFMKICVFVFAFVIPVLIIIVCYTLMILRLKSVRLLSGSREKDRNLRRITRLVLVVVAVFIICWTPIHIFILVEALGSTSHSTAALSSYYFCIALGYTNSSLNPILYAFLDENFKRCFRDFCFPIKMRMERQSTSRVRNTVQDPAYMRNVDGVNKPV

The target in assay [8] is human Serotonin, 5-Hydroxytryptamine Receptor 6 (5HT6), HTR6 (gene 3362) (UniProt P50406). Kind of assay: NVS_GPCR_h5HT6: NovaScreen (NVS) G Protein-Coupled Receptor Assay for human Serotonin, 5-Hydroxytryptamine Receptor 6 (5HT6) (AID 2283253). The essentials: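 Radioligand binding to 5HT6 in HEK293-derived membranes, cell-free, 1 h after dosing; bound ligand measured by filter-based scintillation counting. Primary screen in duplicate at 25 uM; actives retested in concentration series.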
Sequence of human Serotonin, 5-Hydroxytryptamine Receptor 6 (5HT6), HTR6 (gene 3362) (P50406 whole entry, looked up): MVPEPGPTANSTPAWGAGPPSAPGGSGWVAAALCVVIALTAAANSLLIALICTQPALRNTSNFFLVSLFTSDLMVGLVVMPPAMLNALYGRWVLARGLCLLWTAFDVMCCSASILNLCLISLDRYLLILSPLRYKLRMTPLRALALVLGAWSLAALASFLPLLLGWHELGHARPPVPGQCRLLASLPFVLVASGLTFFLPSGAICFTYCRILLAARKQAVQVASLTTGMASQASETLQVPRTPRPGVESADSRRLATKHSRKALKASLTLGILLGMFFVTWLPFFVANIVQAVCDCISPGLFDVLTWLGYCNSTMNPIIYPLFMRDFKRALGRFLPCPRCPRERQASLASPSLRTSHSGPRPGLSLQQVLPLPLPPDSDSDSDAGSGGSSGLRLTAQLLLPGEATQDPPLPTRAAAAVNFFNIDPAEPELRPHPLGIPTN

For assay [9], the target named is human Serotonin, 5-Hydroxytryptamine Receptor 7 (5HT7), HTR7 (gene 3363) (UniProt P34969). The assay can be described thus: NVS_GPCR_h5HT7: NovaScreen (NVS) G Protein-Coupled Receptor Assay for human Serotonin, 5-Hydroxytryptamine Receptor 7 (5HT7) (AID 2283255).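 Further: hits reduce specific radioligand binding relative to DMSO.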 The gist of the method:
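Radioligand displacement on membranes from CHO cells expressing human 5HT7, 1 h incubation, filter-based scintillation counting. Primary screen used a single 25 uM concentration in duplicate; actives were followed up in concentration series.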

Assay [10] addresses human Adrenergic, Alpha 2A Receptor (Adra2A), ADRA2A (gene 150) (UniProt P08913). Kind of assay: NVS_GPCR_hAdra2A: NovaScreen (NVS) G Protein-Coupled Receptor Assay for human Adrenergic, Alpha 2A Receptor (Adra2A) (AID 2283257). The gist of the method:
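Radioligand filter-binding was run on HT29-derived membranes, cell-free, read by scintillation counting 1 h after dosing. Primary screening was in duplicate at 25 uM, with concentration series in follow-up. Loss of signal versus DMSO indicates displacement.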

The target of assay [11] is human Adrenergic, Beta 1 Receptor (Adrb1), ADRB1 (gene 153) (UniProt P08588). The assay can be described thus: NVS_GPCR_hAdrb1: NovaScreen (NVS) G Protein-Coupled Receptor Assay for human Adrenergic, Beta 1 Receptor (Adrb1) (AID 2283258). The essentials:
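Cell-free radioligand displacement on receptor from human neuroepithelioma cells; 2 h after dosing, filter-based scintillation counting. Primary screen in duplicate at 25 uM, actives retested in concentration series; loss of signal vs DMSO baseline.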

In assay [12] the target is human Adrenergic, Alpha 2c Receptor (Adra2C), ADRA2C (gene 152) (UniProt P18825). Kind of assay: NVS_GPCR_hAdra2C: NovaScreen (NVS) G Protein-Coupled Receptor Assay for human Adrenergic, Alpha 2c Receptor (Adra2C) (AID 2283259). The gist of the method:
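Radioligand binding on Sf9-expressed receptor membranes, 1 h after chemical dosing, filter-based scintillation read-out. Loss of binding fitted positively versus DMSO; primary duplicate screen at 25 uM, actives retested in concentration series.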

Assay [13] deals with Adenosine receptor A1 (Bos taurus) (UniProt P28190). The assay can be described thus: NVS_GPCR_bAdoR_NonSelective: NovaScreen (NVS) G Protein-Coupled Receptor Assay for bovine Adenosine Receptor (AdoR), Non-selective Binding (AID 2283244). The essentials:
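Bovine striatal membranes, radioligand displacement binding, 1 h after dosing, filter-based scintillation counting. Screened in duplicate at 25 uM, then concentration-response up to 50 uM; loss of specific binding relative to DMSO.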

Assay [14] deals with guinea pig Muscarinic, Peripheral (Mperiperal) Receptor, Non-selective Binding, gene 100379235. Kind of assay: NVS_GPCR_gMPeripheral_NonSelective: NovaScreen (NVS) G Protein-Coupled Receptor Assay for guinea pig Muscarinic, Peripheral (Mperiperal) Receptor, Non-selective Binding (AID 2283250). The gist of the method: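 Guinea pig bladder membranes, radioligand binding read 1 h after dosing by filter scintillation counting; loss of signal vs DMSO. Primary duplicate screen at 25 uM, then concentration-response up to 50 uM.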

Assay [15] concerns the target human Adenosine A1 Receptor (AdoRA1), ADORA1 (gene 134) (UniProt P30542). Kind of assay: NVS_GPCR_hAdoRA1: NovaScreen (NVS) G Protein-Coupled Receptor Assay for human Adenosine A1 Receptor (AdoRA1) (AID 2283254). The essentials:
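Hum. cortical membranes + radioligand, cmpd 1 h; filtration, scintillation count. Readout = decrease vs DMSO. Primary 25 uM dup; hits → conc. series.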

Assay [16] has as its target human Adenosine A2a Receptor (AdoRA2a), ADORA2A (gene 135) (UniProt P29274). Kind of assay: NVS_GPCR_hAdoRA2a: NovaScreen (NVS) G Protein-Coupled Receptor Assay for human Adenosine A2a Receptor (AdoRA2a) (AID 2283256). The gist of the method: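 Cell-free radioligand binding on membranes from HEK293 expressing the receptor; competitive displacement read 1.5 h after dosing by filter-based scintillation counting. Primary screen in duplicate at 25 uM; actives followed in concentration series, with DMSO as baseline.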

Assay [17] addresses bovine Dopamine Receptor (DR), Non-selective Binding, DRD1 (gene 281125) (UniProt Q95136). The assay can be described thus: NVS_GPCR_bDR_NonSelective: NovaScreen (NVS) G Protein-Coupled Receptor Assay for bovine Dopamine Receptor (DR), Non-selective Binding (AID 2283241). The gist of the method: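 Bovine striatal membranes; radioligand displacement read by filtration and scintillation counting 1 h after dosing, loss of signal vs DMSO. Screened in duplicate at 25 uM, then concentration-response for hits.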

The test system of assay [18] is guinea pig Leukotriene B4 Receptor (LTB4), gene 100379538. The assay can be described thus: NVS_GPCR_gLTB4: NovaScreen (NVS) G Protein-Coupled Receptor Assay for guinea pig Leukotriene B4 Receptor (LTB4) (AID 2283247). The gist of the method: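 Radioligand displacement on guinea pig spleen membranes, filter-based scintillation counting 2 h after dosing. Primary duplicate single point at 25 uM; hits over threshold (e.g. 30% inhibition) run in concentration-response up to 50 uM, DMSO baseline.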

Sequence of human Serotonin, 5-Hydroxytryptamine Receptor 5A (5HT5A), HTR5A (gene 3361) (P47898 whole entry, looked up): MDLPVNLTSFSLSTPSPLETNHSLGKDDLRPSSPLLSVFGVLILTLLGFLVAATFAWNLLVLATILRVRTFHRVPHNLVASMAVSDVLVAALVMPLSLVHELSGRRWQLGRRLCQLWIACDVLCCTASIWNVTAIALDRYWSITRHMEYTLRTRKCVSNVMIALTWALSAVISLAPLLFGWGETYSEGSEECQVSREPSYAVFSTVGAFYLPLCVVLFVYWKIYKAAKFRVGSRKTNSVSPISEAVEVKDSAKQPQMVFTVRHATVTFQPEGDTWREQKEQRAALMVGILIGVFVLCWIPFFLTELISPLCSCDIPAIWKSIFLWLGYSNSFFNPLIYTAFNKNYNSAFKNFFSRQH
Sequence of human Adenosine A2a Receptor (AdoRA2a), ADORA2A (gene 135) (P29274 whole entry, looked up): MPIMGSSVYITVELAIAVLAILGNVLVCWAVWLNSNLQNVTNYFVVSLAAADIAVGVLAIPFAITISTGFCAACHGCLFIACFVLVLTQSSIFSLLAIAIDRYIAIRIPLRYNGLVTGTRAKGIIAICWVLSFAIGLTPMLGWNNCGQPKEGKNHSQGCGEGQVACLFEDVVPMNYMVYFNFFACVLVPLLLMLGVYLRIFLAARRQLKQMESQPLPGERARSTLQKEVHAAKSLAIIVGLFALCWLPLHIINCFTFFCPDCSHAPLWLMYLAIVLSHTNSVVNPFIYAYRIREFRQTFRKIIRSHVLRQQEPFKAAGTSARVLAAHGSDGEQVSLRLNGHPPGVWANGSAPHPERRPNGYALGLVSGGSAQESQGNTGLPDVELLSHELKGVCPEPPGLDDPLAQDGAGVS
Sequence of human Adenosine A1 Receptor (AdoRA1), ADORA1 (gene 134) (P30542 whole entry, looked up): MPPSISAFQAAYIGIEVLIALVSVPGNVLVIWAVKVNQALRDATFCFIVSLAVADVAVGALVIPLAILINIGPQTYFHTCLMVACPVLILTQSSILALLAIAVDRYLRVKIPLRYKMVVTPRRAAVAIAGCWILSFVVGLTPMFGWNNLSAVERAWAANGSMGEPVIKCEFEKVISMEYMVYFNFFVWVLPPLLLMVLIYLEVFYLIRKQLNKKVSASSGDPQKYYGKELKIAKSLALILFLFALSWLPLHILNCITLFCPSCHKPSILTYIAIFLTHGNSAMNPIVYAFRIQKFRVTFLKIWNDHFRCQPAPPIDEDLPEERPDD
Sequence of bovine Dopamine Receptor (DR), Non-selective Binding, DRD1 (gene 281125) (Q95136 whole entry, looked up): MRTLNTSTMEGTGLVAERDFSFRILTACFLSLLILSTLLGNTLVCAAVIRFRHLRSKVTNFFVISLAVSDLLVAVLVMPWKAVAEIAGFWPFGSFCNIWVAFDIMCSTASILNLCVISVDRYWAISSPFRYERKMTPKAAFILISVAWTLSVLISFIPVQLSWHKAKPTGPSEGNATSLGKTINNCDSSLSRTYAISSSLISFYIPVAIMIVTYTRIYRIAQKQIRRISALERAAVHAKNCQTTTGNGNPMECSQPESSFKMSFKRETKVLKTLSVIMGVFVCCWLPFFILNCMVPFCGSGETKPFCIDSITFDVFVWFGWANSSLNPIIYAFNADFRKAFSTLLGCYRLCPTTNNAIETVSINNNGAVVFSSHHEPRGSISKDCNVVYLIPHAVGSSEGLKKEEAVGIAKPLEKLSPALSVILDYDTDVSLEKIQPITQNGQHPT
Sequence of human Serotonin, 5-Hydroxytryptamine Receptor 2A (5HT2A), HTR2A (gene 3356) (P28223 whole entry, looked up): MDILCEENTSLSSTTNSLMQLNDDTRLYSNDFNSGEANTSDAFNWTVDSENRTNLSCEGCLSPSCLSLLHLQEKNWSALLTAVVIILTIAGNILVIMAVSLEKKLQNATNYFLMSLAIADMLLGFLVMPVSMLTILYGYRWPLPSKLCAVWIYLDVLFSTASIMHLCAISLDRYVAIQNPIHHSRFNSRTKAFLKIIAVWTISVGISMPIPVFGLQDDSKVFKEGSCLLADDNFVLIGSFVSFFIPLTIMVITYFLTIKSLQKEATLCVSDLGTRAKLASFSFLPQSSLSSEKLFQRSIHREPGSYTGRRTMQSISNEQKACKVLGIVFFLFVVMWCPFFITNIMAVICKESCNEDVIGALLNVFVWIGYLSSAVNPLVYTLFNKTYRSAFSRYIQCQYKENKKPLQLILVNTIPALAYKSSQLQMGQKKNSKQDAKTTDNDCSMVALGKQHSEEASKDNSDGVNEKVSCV
Sequence of human Serotonin, 5-Hydroxytryptamine Receptor 7 (5HT7), HTR7 (gene 3363) (P34969 whole entry, looked up): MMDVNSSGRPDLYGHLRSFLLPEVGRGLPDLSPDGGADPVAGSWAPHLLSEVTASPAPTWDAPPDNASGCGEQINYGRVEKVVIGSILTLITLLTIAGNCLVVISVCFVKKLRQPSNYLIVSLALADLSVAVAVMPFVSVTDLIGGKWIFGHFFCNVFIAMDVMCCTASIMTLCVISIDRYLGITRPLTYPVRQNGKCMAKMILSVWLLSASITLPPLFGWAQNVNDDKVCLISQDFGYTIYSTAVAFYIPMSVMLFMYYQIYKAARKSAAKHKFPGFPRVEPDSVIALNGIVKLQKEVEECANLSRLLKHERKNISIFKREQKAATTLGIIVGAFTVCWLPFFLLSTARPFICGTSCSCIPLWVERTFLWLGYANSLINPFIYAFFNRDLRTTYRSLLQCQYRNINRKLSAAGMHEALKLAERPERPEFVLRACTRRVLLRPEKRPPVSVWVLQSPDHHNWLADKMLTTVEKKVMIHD
Sequence of human Adrenergic, Alpha 2A Receptor (Adra2A), ADRA2A (gene 150) (P08913 whole entry, looked up): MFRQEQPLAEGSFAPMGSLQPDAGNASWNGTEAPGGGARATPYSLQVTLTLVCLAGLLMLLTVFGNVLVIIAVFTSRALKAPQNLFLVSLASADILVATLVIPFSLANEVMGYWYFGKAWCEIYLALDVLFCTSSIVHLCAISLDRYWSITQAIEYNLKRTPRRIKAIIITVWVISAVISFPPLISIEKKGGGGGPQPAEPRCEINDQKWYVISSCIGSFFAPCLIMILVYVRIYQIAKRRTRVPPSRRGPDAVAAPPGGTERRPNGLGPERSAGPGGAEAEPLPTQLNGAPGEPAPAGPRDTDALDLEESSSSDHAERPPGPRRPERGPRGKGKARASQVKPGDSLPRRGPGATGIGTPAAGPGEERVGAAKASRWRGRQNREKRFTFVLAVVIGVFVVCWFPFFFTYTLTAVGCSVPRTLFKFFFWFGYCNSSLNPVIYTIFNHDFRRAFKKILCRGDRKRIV
Sequence of human Adrenergic, Beta 1 Receptor (Adrb1), ADRB1 (gene 153) (P08588 whole entry, looked up): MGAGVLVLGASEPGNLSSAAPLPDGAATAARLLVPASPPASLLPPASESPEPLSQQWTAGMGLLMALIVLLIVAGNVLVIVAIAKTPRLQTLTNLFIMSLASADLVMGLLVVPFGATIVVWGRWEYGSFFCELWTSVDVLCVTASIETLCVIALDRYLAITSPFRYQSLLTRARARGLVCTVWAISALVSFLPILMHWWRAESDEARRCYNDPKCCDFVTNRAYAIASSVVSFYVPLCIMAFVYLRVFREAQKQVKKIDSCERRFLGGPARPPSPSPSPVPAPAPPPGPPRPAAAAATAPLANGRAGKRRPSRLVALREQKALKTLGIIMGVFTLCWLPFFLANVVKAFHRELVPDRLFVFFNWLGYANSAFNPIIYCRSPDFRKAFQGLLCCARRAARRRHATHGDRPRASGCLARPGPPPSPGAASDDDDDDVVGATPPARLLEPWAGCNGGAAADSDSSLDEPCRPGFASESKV

Take `CSc1nnc(C(C)(C)C)c(=O)n1N`: the result in assay [1] was inactive.

On to `CC[C@H](C)[C@H]1O[C@]2(C=C[C@@H]1C)C[C@@H]1C[C@@H](C/C=C(\C)[C@@H](O[C@H]3C[C@H](OC)[C@@H](O[C@H]4C[C@H](OC)[C@@H](NC)[C@H](C)O4)[C@H](C)O3)[C@@H](C)/C=C/C=C3\CO[C@@H]4[C@H](O)C(C)=C[C@@H](C(=O)O1)[C@]34O)O2`, for which the call in assay [2] and in assay [3] was inactive. Besides, the AC50 in assay [4] is 20.6 µM (active); in assay [5] it was 26.9 µM (active); in assay [6], 7.94 µM (active); in assay [7], 25 µM (active); in [8] it was 13.9 µM (active); in assay [9], 4.29 µM (active). For the same compound, the values for the AC50 in assay [10], in assay [11] and in [12] were 26.8 µM (active), 9.83 µM (active) and 10.7 µM (active), respectively.

As for `O=c1ccc(=O)[nH][nH]1`, the compound was classed as inactive in assay [1] and in [6].

Regarding `CCOC(=O)CC(SP(=O)(OC)OC)C(=O)OCC` (centres undefined), the compound was called inactive in assay [13], in assay [14], in assay [15] and in assay [16].

Regarding `CCOP(=S)(OCC)Oc1ccc([N+](=O)[O-])cc1`, in [17], the compound was called inactive. The AC50 in [18] is 7.9 µM (active).

On to `S=C1NCCN1`, for which the call in [1] was inactive.

With `CCC(=O)Nc1ccc(Cl)c(Cl)c1`, the AC50 in assay [1] is 25 µM (active); in assay [3], 15.3 µM (active); in assay [8], 7.47 µM (active); in assay [16], 10 µM (active).

In the case of `Nc1c(Cl)cc([N+](=O)[O-])cc1Cl`, the AC50 in [1] was 39.8 µM (active); in assay [3] it was 15.6 µM (active).

Take `CC1(C(=O)Nc2ccc(O)c(Cl)c2Cl)CCCCC1`: the compound was classed as inactive in assay [3].

For the compound `FC(F)C(F)(F)OCC(Cn1cncn1)c1ccc(Cl)cc1Cl` (centres undefined), the result in assay [1] and in assay [7] was inactive. Also, the AC50 in assay [15] was 25 µM (active).

For `Cc1nn(-c2cc(NS(C)(=O)=O)c(Cl)cc2Cl)c(=O)n1C(F)F`, in assay [1], the call was inactive.

On to `CCCCOC(=O)c1ccccc1C(=O)O`, for which, in assay [17], the outcome was inactive.

In the case of `CC(=NC#N)N(C)Cc1ccc(Cl)nc1`, the AC50 in assay [3] was 13.3 µM (active).

The values above are taken from PubChem BioAssay (EPA / NIEHS).
